PostGolgi yeast: growth inhibition of a yeast mutant, post-Golgi transport screen; post-Golgi transport phenotypic cell assay; inhibition, % at 10 µM; 98,000 tested, 0.9% active;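 note: yeast cells grown in 1536-well plates; yeast grown about 18 h at 30C before absorbance read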
MT1-MMP txn act: MT1-MMP promoter transcription activation; 86,000 tested, 0.16% active; HT1080 MT1-MMP promoter luciferase reporter, luminescence, overnight; stronger effect = higher value; activation factor at 10 µM;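 active = activation factor of at least 2 for MT1-MMP transcription at 10 µM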
PostGolgi ctrl: yeast control strain growth, post-Golgi counter-screen; efflux-deficient yeast background strain, growth absorbance A615, 16 h; inhibition, % at 10 µM; 98,000 tested, 5% active; AID 738
Measles CPE: protection of cells from measles virus. protection (pct of control), % at 4 µM. Measles virus-infected cells, CPE protection, absorbance. AID 841. 140,000 tested, 1.5% active; in the data active = protection mostly above about 24%, no sharp cut-off; inactive = mostly below about 26%
Starred values were filed as active, the others as inactive; x = no result given. Most compounds without a hit are left out; they make up all but 5.3% or so of the library. Cut-off read from the data, not from the text of the source, unless noted: active = inhibition above about 30%; inactive = the rest.

SMILES	PostGolgi yeast	MT1-MMP txn act	PostGolgi ctrl	Measles CPE
Cc1ccc(Cn2ccc(NC(=O)c3noc4c3CCCCC4)n2)cc1	5.6	0.9	10.6	61.8*
O=S(=O)(c1ccc(SCCO)nc1)N1CCCC1	-6.6	1.1	5.1	17.8
Cc1nnc(SCCCN2C(=O)c3ccccc3C2=O)o1	27.3	1.1	-3.7	9.2
COc1ccc(S(=O)(=O)Cc2ccc(C(=O)N3CCN(c4ccccc4)CC3)o2)cc1	1.5	x	1.7	7.2
CCC(c1nnnn1Cc1ccco1)N1CCC(C(N)=O)CC1 (centres undefined)	15.3	1.3	-6.4	22.2
COc1cc(Nc2nc(-c3ccccc3)c3cc(C)ccc3n2)cc(OC)c1OC	-1.4	x	35.4*	6.0
Cc1cccc(N2CCN(S(=O)(=O)c3cccc4nonc34)CC2)c1C	x	x	x	10.0
N#CCCN1CCN(C(=S)c2ccc(-c3ccc(Cl)c(Cl)c3)o2)CC1	7.6	1.5	32.8*	19.9
CCCCC(CC)C(=O)Nc1ccccc1C(=O)NC(C)C (centres undefined)	2.0	1.1	37.1*	8.3
CCOC(=O)C1=C(C)N=C2SC(C(=O)OC)=CC(=O)N2C1c1cc(OC)c(OC)c(OC)c1 (centres undefined)	x	x	x	11.1
O=c1cc(CSc2nc3ccccc3[nH]2)c2ccccc2[nH]1	-6.5	1.2	6.8	10.1
COc1ccccc1CN(Cc1nc2ccccc2c(=O)[nH]1)C(=O)Nc1ccc(C)cc1	3.6	1.4	31.2*	9.9
CCOC(=O)c1c(-c2ccc(C)c(C)c2)csc1NC(=O)C1CC=CCC1C(=O)O (centres undefined)	-1.6	x	33.3*	13.2
COC(=O)[C@@]1(Cc2ccc(OC)cc2)[C@H]2c3cc(C(=O)N4CCCC4)n(CCc4ccc(OC)c(Br)c4)c3C[C@H]2CN1C(=O)c1ccccc1	x	1.1	x	x
CCc1ccccc1N(C)C(=O)CCc1nc(-c2ccc(C)cc2)no1	-8.4	1.2	44.4*	10.8
CC(=O)/C(N)=N/Nc1cccc(Cl)c1	x	x	x	7.8
CCOc1ccc(-n2cnnn2)cc1S(=O)(=O)NC1CC1	-1.2	1.1	6.2	7.9
COc1ccc(CNc2nc3ccccc3n2Cc2ccccc2)cc1OC	1.4	x	6.9	5.2
CCCCc1nc(NCCNC(=O)c2ccco2)c(C#N)c2c1CSC(C)(C)C2	17.7	1.1	100.4*	12.3
COc1cc(C2=NOC(C(=O)N3CCOCC3)C2)cc(OC)c1OC (centres undefined)	6.1	1.2	8.5	x
COC(=O)c1ccc(CNC(=O)c2ccc(COc3ccccc3)cc2)cc1	x	x	x	3.0
CN(C)C(=O)CSc1nc(-c2ccccc2)nc2c1CCCC2	x	1.2	x	8.9
O=C(/C=C/c1c(Cl)cccc1Cl)Nc1ccncc1	51.5*	x	92.0*	2.0
COc1cccc(-c2nn(C)c3sc(C(=O)NCc4ccc5c(c4)OCO5)cc23)c1	-8.8	1.1	30.4*	8.1
Cn1c(=O)c2c(-c3ccccc3)n(CCCN3CCOCC3)cc2n(C)c1=O	1.2	1	8.6	0.3
SMILES	PostGolgi yeast	MT1-MMP txn act	PostGolgi ctrl	Measles CPE
CCOC(=O)c1cnc2ccc(OCC)cc2c1N1CCN(c2ccccc2OC)CC1	-0.5	1.1	59.4*	6.4
O=C(Nc1cnc2sccn2c1=O)c1ccc(Cl)cc1Cl	-2.9	x	32.2*	5.3
Cc1ccc2nc(NC(=O)CN(C)S(=O)(=O)c3ccc(Br)s3)sc2c1	21.3	x	34.6*	3.1
O=C(CN1CCN(S(=O)(=O)c2ccc(Br)cc2)CC1)Nc1ccc(F)cc1	4.3	1.1	7.4	2.5
O=C(Cc1cccs1)Nc1cccc(-c2nc3ccccc3o2)c1	-13.2	x	-3.1	6.3
Cc1cccc(C(=O)NC(=S)NNC(=O)COc2c(C)cccc2C)c1	x	x	x	8.7
O=C(N/N=C/c1cccc(Cl)c1Cl)Nc1ccccc1	-3.5	x	36.2*	2.4
CC1Cc2ccccc2N1c1ncnc2c1nnn2Cc1ccccc1 (centres undefined)	10.4	1	41.7*	14.1
O=C(Nc1cnn(Cc2ccc(Cl)c(Cl)c2)c1)c1nc2ncccn2n1	4.5	1.1	-3.5	4.2
CC(C)OC(=O)CCCNc1ccc([N+](=O)[O-])cc1[N+](=O)[O-]	x	x	x	11.1
O=c1c(Cl)c(N/N=C/c2ccc(Br)cc2)cnn1-c1ccccc1	11.3	x	3.4	3.2
COc1ccc(C(=O)CSc2nnc(CN3CCCCC3)n2-c2ccc(F)cc2)cc1	x	x	x	15.7
CCCCCc1c(O)c2ccccc2[nH]c1=O	-7.2	1.1	20.3	35.6*
O=C(NC(=S)Nc1ccc(S(=O)(=O)Nc2nccs2)cc1)c1ccc(F)c(F)c1	x	x	x	29.6*
C=CCOc1cccc(C2/C(=C(/O)c3ccccc3)C(=O)C(=O)N2CCCN2CCOCC2)c1 (centres undefined)	x	1.1	x	x
C=CCn1c(SCn2nnc3ccccc3c2=O)nnc1C1CCCCC1	-7.5	1.2	32.4*	17.1
O=S1(=O)C=C(Sc2nnc(-c3ccccc3)o2)c2ccccc21	87.7*	1.3	30.8*	-0.9
CCOC(=O)C1=C(NC(=S)NC(=O)c2ccccc2)c2ccccc2CC1C(C)C (centres undefined)	14.1	x	14.2	49.6*
O=C(c1ccc(Cl)cc1)N1CCCC(c2ccccc2)=N1	13.9	x	36.0*	5.0
O=C(Nn1c(=O)[nH]c2ccccc2c1=O)c1ccco1	5.0	1.2	25.3	4.6
CNCCOc1nc(N2CCOCC2)nc(C)c1[N+](=O)[O-]	x	x	x	56.2*
CCc1ccc(/C=N/n2c(C)cc(C)c(C#N)c2=O)cc1	x	x	x	14.4
Cc1nn(Cc2cccc(C(=O)NC(C)c3ccc(C(C)(C)C)cc3)c2)c(C)c1[N+](=O)[O-] (centres undefined)	50.8*	x	2.5	3.5
CCCNS(=O)(=O)c1ccc(OC)c(Cl)c1Cl	9.8	1.3	4.3	14.1
Cc1ccccc1NC(=O)c1ccc(CSc2ncccn2)cc1	14.0	x	16.1	45.0*
SMILES	PostGolgi yeast	MT1-MMP txn act	PostGolgi ctrl	Measles CPE
CC(C)OC(=O)c1cc2c(ccn2C)n1CC(=O)N(Cc1ccccc1)c1ccc(F)cc1	x	x	x	56.2*
CCOC(=O)C1CCCN(C(=S)Nc2cccc(Cl)c2C)C1 (centres undefined)	x	x	x	9.3
O=C(CSc1nnc(-c2ccc(F)cc2)c2ccccc12)Nc1c(F)cccc1F	x	x	x	36.9*
Cc1cccc(Nc2ccccc2C(=O)OCC(=O)N2CCOCC2)c1C	2.7	1	34.6*	26.7
O=C1C2C3C=CC(C3)C2C(=O)N1CN(Cc1ccccc1)CN1C(=O)C2C3C=CC(C3)C2C1=O (centres undefined)	-9.5	1.2	36.6*	8.0
COc1cc(S(=O)(=O)NC(C)C)ccc1Cl	1.4	1.3	5.6	32.7*
COC(=O)C1=C(C)N(Cc2ccco2)C(=O)N[C@H]1c1cccc(C(F)(F)F)c1	x	x	x	18.8
O=C(c1ccccc1C(=O)N(c1ccccc1)c1ccccc1)N1CCCCC1	x	x	x	8.8
CCOC(=O)c1nnn(-c2nonc2N)c1CN1CCc2ccccc2C1	1.4	1.2	21.9	37.8
O=C(Nc1ccccc1Oc1ccccc1)c1cccc([N+](=O)[O-])c1	5.6	x	10.9	33.2
Cc1ccccc1N1CCN(C(=O)CCN2C(=O)c3ccccc3C2=O)CC1	14.4	x	25.1	13.2
O=C(CCN1C(=O)c2ccccc2C1=O)Nc1sc2c(c1C(=O)NCC1CCCO1)CCC2 (centres undefined)	x	x	x	4.3
O=C(CN1CCC(n2nnc3ccccc32)CC1)NCc1cccs1	-6.4	1.1	-2.3	24.5

Bioassay records: PubChem, several laboratories
